Data on 54 compounds can be found in PubChem BioAssay AID493084 (National Center for Advancing Translational Sciences (NCATS), 2011).

Out of some 360,000 compounds screened, about 650 (0.18%) were called active. Only a selection was taken, and actives are over-represented in it overall. A number with no mark means an inactive call. Rule as the data show it: active = activation above about 30%; inactive = the rest.

For the experiment, the target named is Thyrotropin-releasing hormone receptor (Homo sapiens) (UniProt P34981). As to the kind of experiment: qHTS for Small Molecule Agonists and Allosteric Enhancers of Human TRH Receptor: Primary Screen for Agonists. Also: 0% is about no effect. The conditions noted are these: TRHR cells, calcium flux fluo-8, FDSS agonist mode; at 2 µM; active compounds read high. From the text: NIH Chemical Genomics Center [NCGC] NIH Molecular Libraries Probe Centers Network [MLPCN] MLPCN Grant: MH089816-01 Assay Submitter (PI): Marvin Gershengorn This project aims to identify small drug-like molecules that activate (agonists) the thyrotropin releasing hormone (TRH) receptor (TRHR) or enhance its TRH-stimulated activity (allosteric enhancers). TRHR, a drug-accessible cell surface receptor expressed in specific brain regions, and its ligand TRH have been implicated in several central nervous system disorders, including depression and anxiety. Small molecule TRHR agonists or allosteric enhancers that are metabolically stable and able to cross the blood-brain barrier might serve as probes to elucidate the roles of brain TRH receptors in animal models, and might be valuable as lead compounds for the development of drugs to treat patients with central nervous system disorders. Upon TRHR-Gq activation in TRHR cells, intracellular calcium is released from stores in the endoplasmic reticulum. […] This primary screen measures compound-induced activation of calcium release.
Sequence of Thyrotropin-releasing hormone receptor (Homo sapiens) (P34981 whole entry, looked up): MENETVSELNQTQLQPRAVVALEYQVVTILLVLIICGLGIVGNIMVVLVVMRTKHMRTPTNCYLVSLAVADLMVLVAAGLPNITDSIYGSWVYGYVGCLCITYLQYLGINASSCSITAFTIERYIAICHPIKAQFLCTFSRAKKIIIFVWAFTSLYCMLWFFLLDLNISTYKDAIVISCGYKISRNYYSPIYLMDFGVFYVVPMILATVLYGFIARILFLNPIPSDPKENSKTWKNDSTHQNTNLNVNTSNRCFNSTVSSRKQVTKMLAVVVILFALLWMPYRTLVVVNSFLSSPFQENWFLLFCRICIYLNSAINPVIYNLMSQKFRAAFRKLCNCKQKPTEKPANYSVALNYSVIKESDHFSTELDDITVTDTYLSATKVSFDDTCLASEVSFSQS
For the HTS assay freshly prepared cells are plated at a density of 2000/well in 3 ul of complete DMEM medium containing 10% serum in 1536-well plates and cultured over night at 37 C in a humidified incubator with 5% CO2. The next day, 2 ul of a no wash calcium dye (ABD Bioquest) was added to the cells and plates were incubated at room temperature for 1 hour. For the assay, assay plates were loaded into the FDSS kinetic plate reader. A 10 cycle (1 second/cycle) baseline measurement is taken and then the FDSS online 1536 pintool delivers 23 nl of compound library (as well as TRH controls) to the plate. The plate is measured for kinetically at 1 cycle/sec for 180 seconds and is considered to be the agonist portion of the assay (eg, compounds which activate a positive calcium response during this portion are flagged as potential agonists). Following the 180 second read, 1 ul of either an EC20 (positive modulation assay) is delivered by an onboard pipette head. Measurements are taken kinetically for an additional 180 seconds. TRHR FDSS Screening Protocol 1. Reagent, 3 uL 2000 cells/well 1536 TC treated Black plate in media containing 10% FCS 2. Time, 18 hours, 33.5C 5% CO2 (cells grown at 37C) 3. Reagent, 2 uL ABD fluo-8 Ca dye 4. Time, 30 min-1.5hrs hours, Room temp (6 plates/batch) 5. Detector, EX 480/EM 530C, FDSS 10 cycles baseline (1sec/cycle) 6. Compound, 23 nL of stock solution from library 7. Detector, EX 480/EM 530C, FDSS […] (1sec/cycle) Agonist mode 8. Compound, 1 ul EC20 of TRH made up in HEPES HBSS, 10 nM final 9. Detector, EX 480/EM 530C, FDSS 100 cycles (1sec/cycle) Potentiator mode
For orientation: Quantitative high-throughput screening tests each substance at several concentrations.
For the compound `Cc1ccc(-n2nc(C)c3c(C)cc(=O)n(CC(=O)Nc4ccc(C(C)C)cc4)c32)cc1`, the activation is -0.803%.
The value for `CCN(c1ccc(Cl)cc1)S(=O)(=O)c1nnc(NC(=O)c2ccco2)s1` was -0.115%; that for `Cc1ccc(S(=O)(=O)NC(N)=NCCC[C@@H](NC(=O)CNC(=O)c2ccccc2)C(=O)Nc2cc(C(F)(F)F)ccc2Cl)cc1` was -1.22%.
The value for `CNC(=O)c1ccc(-c2nc(CN3CCc4ccccc43)c(C)o2)cc1` was -1.17%; that for `Cc1nc2ccn(Cc3cccnc3)c(=O)c2cc1C(=O)N1CCN(c2ccccc2F)CC1` was -0.337%; that for `O=C(C1=C(O)C(=O)N(c2ncccn2)C1c1cccs1)c1ccco1` (centres undefined) was 1.88%.
Under `COc1cc2ccccc2cc1C(=O)Nc1cccc(-c2nc3ccccc3o2)c1` stands 0.963%; under `CCc1nnc(NC(=O)[C@@H](NC(=O)c2cccc(C)c2)C(C)C)s1`, 47.4% (active); under `Cc1ccc2nc(N3C(=O)C(O)=C(C(=O)c4ccco4)C3c3cccc(O)c3)sc2c1` (centres undefined), 0.69%.
With `CCOc1ccccc1N(CC)C(=O)c1cc2ccc3cccnc3c2[nH]1`, the activation is 2.85%.
The value for `Cc1ccc(CNC(=O)c2ccccc2CCc2ccccc2)cc1` was 0.513%; that for `Cc1cc2nc3c(=O)n(Cc4ccccc4)c(=O)[nH]c3nc2cc1N` was 134% (active).
`CN1C(=O)c2cccc3c(N)ccc(c23)C1=O`: the activation is 152% (active).
The value for `O=C(CCS(=O)(=O)c1cc(Br)cc2c1N(C(=O)C1CC1)CC2)Nc1ccc(C(F)(F)F)cc1` was -0.155%; that for `COc1cccc2cc(-c3nc(Cl)c4c5c(sc4n3)CC(C)CC5)c(=O)oc12` (centres undefined) was 0.639%; that for `CCOc1ccc(C2C(=O)N(C3CCCCC3)CC(=O)N2CCC2=CCCCC2)cc1OC` (centres undefined) was 0.439%.
With `CCOc1ccc(CNC(=O)Cn2cc3c(n2)-c2c(oc(C(=O)N4CCCC4)c2C)CC3)cc1`, the activation is -0.1%.
The value for `CN(C)c1ccc(C(=O)NCC(=O)OC(C(=O)Nc2cc(C(F)(F)F)ccc2Cl)c2ccccc2)cc1` (centres undefined) was 0.138%; that for `CCOc1cccc2c1N[C@@H](c1ccc(C(=O)O)cc1)[C@H]1CC=C[C@@H]21` was 0.0412%; that for `Cc1c(C)n(Cc2ccc(Cl)cc2)c2ccc(C(=O)NCCc3ccc(S(N)(=O)=O)cc3)cc12` was 0.277%.
As to `CCOC(=O)c1ccc(-c2ccc(/C=C(\C#N)C(=O)Nc3ccc(C)cc3)o2)cc1`, the activation is 1.6%.
The value for `O=C(NCCCO)C(=O)Nc1c2c(nn1-c1ccc(F)cc1)CSC2` was -1.01%; that for `Cc1ccc(CNC(=O)c2cccc3c2C(=O)c2ccc(N4CCC(C)CC4)cc2S3(=O)=O)cc1` was 86.3% (active); that for `CCc1ccc2oc(-c3ccc(C)c(NC(=O)/C=C/c4ccco4)c3)nc2c1` was -0.323%.
As for `CCN(CC)c1ccc2oc(=O)c(C)nc2c1`, the activation was 100% (active).
Consider `CCc1ccccc1NC(=O)/C(=C/c1ccccc1)c1ccccc1`, for which the activation is 56.2% (active).
As for `COc1ccc(C2C(=O)N(C3CCCCC3)CC(=O)N2Cc2ccccc2Cl)cc1OC` (centres undefined), the activation is -1.14%.
Under `COc1ccc(-c2nc(Cn3c(=O)cc(C)c4c(C)nn(-c5ccccc5)c43)c(C)o2)cc1OC` stands -0.897%.
The value for `CC(=O)Nc1c(C)nn(-c2ccccc2)c1N1CCC(C(=O)Nc2cc(Cl)ccc2C)CC1` was -0.0803%.
For `O=S(=O)(c1ccc(Br)cc1)c1nnn2c1nc(N1CCOCC1)c1sccc12`, the activation is -0.0076%.
As to `CCC(=O)N1c2ccccc2CC1C(=O)N1CCN(c2cccc(OC)c2)CC1` (centres undefined), the activation is -0.304%.
Under `O=[S+]([O-])(c1ccc(OC(F)(F)F)cc1)N1CCN([S+](=O)([O-])c2ccc3c(c2)OCCO3)CC1` stands -0.283%; under `O=C1C(F)N([S+](=O)([O-])c2ccc3c(c2)OCCO3)CCN1[S+](=O)([O-])c1c(F)cccc1F` (centres undefined), 0.239%.
For `CCOC(=O)C1CCN(c2nc3c(S(=O)(=O)c4ccc(CC)cc4)nnn3c3ccc(Cl)cc23)CC1`, the activation was 0.759%.
On to `CCOc1cc(C2C(C(=O)OC)=C(C)NC3=C2C(=O)c2ccccc23)ccc1O` (centres undefined), for which the activation is 0.256%.
Under `CCOC(=O)c1nnn(CC(=O)NC(=O)Nc2ccccc2F)c1C(=O)OCC` stands 1.07%; under `Cc1ccccc1CNC(=O)C1CCCN(S(=O)(=O)N(C)c2ccc(F)cc2)C1` (centres undefined), -0.334%; under `CCOC(=O)c1c(S(=O)(=O)N2CCCC(C(=O)NCc3ccc(F)cc3)C2)c(C)n(CC)c1C` (centres undefined), -0.483%.
For the compound `CCN(CCCNC(=O)Cn1ncc2c([nH]c3ccccc32)c1=O)c1cccc(C)c1`, the activation was -0.233%.
Under `CCNS(=O)(=O)c1ccc(NC(=O)CSc2nc(-c3ccco3)cc(C(F)(F)F)n2)cc1` stands -0.0767%.
Under `CN1CCOc2cc(S(=O)(=O)N3CCN(S(=O)(=O)c4c(F)cccc4F)CC3)cnc21` stands -0.448%; under `COc1ccccc1OCC(=O)Nc1nnc2n1CCS2`, 0.414%; under `COc1cc(Cl)c(NC(=O)CC(C)S(=O)(=O)c2cc3c(cc2C)NC(=O)CO3)c(OC)c1` (centres undefined), -0.196%.
Take `COc1ccccc1C(=O)Nc1c(C(=O)N(C)Cc2ccccc2)sc2nc(C)c(Cl)c(C)c12`: the activation was -1.19%.
The value for `O=C(Nc1ccc(OC(F)(F)F)cc1)c1cc2c(=O)n3ccccc3nc2s1` was 0.583%; that for `CCOc1ccc(/C=C(\C#N)c2nc3ccccc3c(=O)[nH]2)cc1OC` was 2.27%; that for `Cc1ccccc1NC(=O)c1cc2c([nH]c1=O)CC(C)(C)CC2=O` was 1.28%.
For the compound `COc1ccc(OCCCn2cccc2/C=C2/C(=N)N3OC(C)=CC3=NC2=O)cc1`, the activation is -0.544%.
The value for `CSc1ccc(NC(=O)Cn2nnnc2-c2ccccc2F)cc1` was 0.477%; that for `Cc1ccc(C)n1-c1nnc(N2CCC(C(=O)NCc3ccc(F)cc3)CC2)s1` was -0.123%; that for `Cc1ccccc1Cn1nc(C)c(NC(=O)c2cc(-c3ccc(F)cc3)on2)c1C` was -0.526%.
As to `COc1cc(/C=C(\C#N)c2nc3ccccc3[nH]2)ccc1O`, the activation was 33.3% (active).
The value for `CC1=CC2=NC(=O)/C(=C/c3coc4ccccc4c3=O)C(=N)N2O1` was 111% (active); that for `COc1cccc(C(=O)NC(=O)Nc2nc(C)cc(C(F)(F)F)n2)c1` was 1.04%.
